An excerpt weighted towards active compounds, which were near 0.87% of everything screened.
WRN helicase inh = blocks human WRN helicase. 360,000 compounds, 0.46% hits. Potency, µM (top dose mostly 114 µM), without a hit: at the top dose activity change, negative = inhibition, most hits filed as inhibitors. AID 651768. WRN helicase unwinding, fluorescent forked duplex, kinetic; further: nearly all actives have a fitted effect of over 55% in size
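WRN at 20 nM final was preincubated with compound for 15 min at room temperature; reaction started with 100 nM forked duplex oligonucleotide carrying fluorophore and quencher plus 2 mM ATP (final). Unwinding followed kinetically by red fluorescence (ex 525/em 598 nm).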
APEX1 inh = APE1 (human) endonuclease inhibition; 350,000 compounds, 0.35% hits; Potency, µM (top dose mostly 65.8 µM), without a hit: at the highest dose activity change, negative = inhibition, most hits filed as inhibitors; recombinant APE1, TAMRA/BHQ-2 abasic DNA cleavage fluorescence;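 further: plate controls were vehicle for no effect and reference inhibitor for full effect; nearly all actives have a fitted effect of over 55% in size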
Target sequence (P27695 whole entry, looked up): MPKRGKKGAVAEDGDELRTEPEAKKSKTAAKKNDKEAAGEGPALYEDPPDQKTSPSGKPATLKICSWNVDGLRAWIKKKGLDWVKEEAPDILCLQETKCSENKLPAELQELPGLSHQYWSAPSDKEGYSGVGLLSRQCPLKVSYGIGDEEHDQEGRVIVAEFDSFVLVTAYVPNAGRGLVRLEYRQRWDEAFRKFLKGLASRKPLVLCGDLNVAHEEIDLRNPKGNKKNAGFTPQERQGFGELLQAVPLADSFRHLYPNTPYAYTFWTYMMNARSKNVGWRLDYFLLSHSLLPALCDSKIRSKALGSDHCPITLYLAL
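Quantitative HTS: incision of a TAMRA/BHQ-2 double-stranded substrate bearing a tetrahydrofuran abasic site by 0.75 nM APE1 raises fluorescence. Substrate 50 nM final, added after 15 min compound preincubation at room temperature; progress as third-minus-first kinetic read difference.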
BLM helicase inh = blocks DNA unwinding by human BLM helicase; recombinant BLM DNA unwinding, fluorescence dequenching; P54132; 350,000 compounds, 0.2% hits; Potency, µM (titrated, usually from 56.1 µM), without a hit: at the top dose activity change, negative = inhibition, hits mostly inhibitors; AID 2528;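 further: plate controls were vehicle for no effect and no enzyme for full effect; nearly all actives have a fitted effect of over 35% in size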
FEN1 inhibitor = human FEN1 inhibition; Recombinant FEN1 flap cleavage, fluorescence, 15 min; 390,000 compounds, 0.35% hits; Potency, µM (doses to about 114 µM), inactives show at the highest dose activity change, negative = inhibition, actives largely listed as inhibitors; AID 588795; further: nearly all actives have a fitted effect of over 65% in size
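Reaction started by adding substrate (50 nM final) to 10 nM enzyme after 15 min room-temperature compound preincubation. Reads at 0 and 15 min, with data normalized and fitted to a four-parameter Hill equation.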
RECQ1 inh-1 = RECQ1 (human) helicase inhibition | P46063 | RECQ1 DNA unwinding, red fluorescence kinetic read | Potency, µM (titrated, usually from 57.3 µM), for inactives: top-dose activity, negative = inhibition, usual class: inhibitors | 240,000 compounds, 0.54% hits;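 further: plate controls were vehicle for no effect and no enzyme for full effect; nearly all actives have a fitted effect of over 30% in size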
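50 nM RECQ1T1 preincubated 15 min with compound in Tris pH 8.0 buffer with MgCl2, DTT, Tween-20 and 2.5 ug/ml poly(dI-dC); started with 200 nM TAMRA/BHQ-2 forked duplex and 2 mM ATP. Unwinding read as fluorescence (525/598 nm), two reads 2 h apart.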
RECQ1 conf = confirmation of human RECQ1 helicase inhibitors. shares compounds with RECQ1 inh-1. Potency, µM (top dose mostly 229 µM), for the others: at the highest dose activity change, negative = inhibition, most hits filed as inhibitors. 610 compounds, 28% hits. RECQ1 helicase DNA unwinding, fluorescence; further: nearly all actives have a fitted effect of over 45% in size
ADP FP counter = ADP displacement flagged in RECQ1 inhibitor counter-screen; shares compounds with RECQ1 inh-1; 530 compounds, 27% hits; ADP fluorescence polarization displacement counterscreen; AID 2711; Potency, µM (doses to about 228 µM), without a hit: top-dose activity change, negative = inhibition, actives largely listed as inhibitors; further: nearly all actives have a fitted effect of over 45% in size
RECQ1 inh-2 = blocks human RECQ1 DNA unwinding; shares compounds with RECQ1 inh-1; recombinant RECQ1 DNA unwinding, red fluorescence; Potency, µM (titrated, usually from 119 µM), for inactives: at the highest dose activity, negative = inhibition, most hits filed as inhibitors; 1,100 compounds, 15% hits; AID 504841; further: nearly all actives have a fitted effect of over 50% in size
* hit, by the source's call; i = inactive; ? = inconclusive; . = no result shown; + = active, no number; [ ] = another dose, or the depositor's remark. The call rests on the fitted dose curve; in most records, active means well fitted curve in the direction sought with a large enough effect; inconclusive means small, poorly fitted or top-dose-only effect, or another doubt; inactive means no such curve, though single readings can be large; an effect the other way counts as inactive or inconclusive. Unless noted, on the % scale 0 is the no-effect control and ±100 the full control effect; potency means the concentration at half of the fitted maximal effect.

SMILES	WRN helicase inh	APEX1 inh	BLM helicase inh	FEN1 inhibitor	RECQ1 inh-1	RECQ1 inh-2	others
Nc1nn2cc(-c3ccc(Br)cc3)nc2c2ccccc12	-31%	6%	-13%	?	?	?
CCOc1cc(C=O)cc(N=Nc2cccc([N+](=O)[O-])c2)c1O	2%	4%	-7%	-14%	.	.
COc1ccc(Cl)cc1NC(=O)CN(C)CC(=O)Nc1ccc(C)cc1Br	-4%	-12%	-8%	-10%	35µM*	-19%
O/N=C(/C[n+]1ccsc1)c1ccc(I)cc1	.	.	.	-14%	.	.
Cc1ccc(C)c(-n2c(SCC(=O)NC(C(=O)O)C(C)C)nnc2-c2cccc(Cl)c2)c1 (centres undefined)	1%	-2%	-1%	6%	0%	.	RECQ1 conf=13%;ADP FP counter=10%
CC(=O)c1ccc2c(c1)C1C=CCC1C(c1ccncc1)N2 (centres undefined)	-33%	?	-29%	-18%	?	36%
Cc1cc(C)c(Cn2c3ccccc3c3cnn(CC(=O)NCC(C)c4ccccc4)c(=O)c32)c(C)c1 (centres undefined)	.	.	-3%	-10%	.	.
COCCOC(=O)c1c(NC(=O)CN2CCc3ccccc32)sc(C(N)=O)c1C	-10%	-3%	1%	7%	20µM*	-8%
Cc1ccc(N2C(=O)C3C(C2=O)C(C(=O)c2ccc(Cl)cc2)N2CCCC32)cc1 (centres undefined)	6%	10%	-3%	3%	25µM*	-28%
CCC(=Nc1ccc(N)cc1)C1=C(O)C(C(=O)OC)C(C)(C)CC1=O (centres undefined)	-6%	?	?	-16%	?	-6%
CCn1c(CCC(=O)O)nc2cc(S(=O)(=O)N(C)C)ccc21	10%	0%	4%	1%	i	.
O=[N+]([O-])c1ccc(-c2c(O)c3ccccc3c3nc4ccccc4nc23)cc1	6%	9%	-13%	4%	25µM*	.	RECQ1 conf=9%[114 µM];ADP FP counter=?
COc1ccc(-c2csc(N3CCN(c4cc(C)nc5ccccc45)CC3)n2)cc1OC	-5%	?	-5%	-21%	14µM*	-11%	RECQ1 conf=-3%[114 µM];ADP FP counter=?
O=C(COc1ccc2ccccc2c1)Nc1cccc(C(=O)Nc2ccccc2C(=O)O)c1	?	?	-3%	-17%	?	?
Cc1ccc(S(=O)(=O)N2CCc3ccccc3C2CN2C(=O)c3ccccc3C2=O)cc1 (centres undefined)	-6%	10%	-9%	-16%	32µM*	-13%
C/C=C/C(=O)OCC(=O)Nc1cccc(S(=O)(=O)NC2=NCCCCC2)c1	4%	0%	-2%	4%	0%	.
CCCCCn1c(C)c2c(OCC)cccc(=O)c2c1C	-3%	-8%	-12%	-3%	32µM*	-11%
CC(C)(C)c1ccc(-c2nnc(SCCC#N)n2C2CCCC2)cc1	-9%	11%	-8%	-5%	14µM*	-16%	RECQ1 conf=-1%[114 µM];ADP FP counter=16%[91.9 µM]
COc1cccc(Cn2c(=O)n(-c3cccc(Cl)c3C)c(=O)c3c4c(sc32)CN(C(C)=O)CC4)c1	.	.	-7%	-14%	.	.
CC1=Nc2cc(C(=O)NC3CCCC3)ccc2Sc2ccc(Br)cc21	.	.	-13%	-19%	.	.
N=C1S/C(=C\c2ccco2)C(=O)N1c1nccs1	-7%[11.6 µM]	?	-2%	-25%	?	-42%
CCc1nnc(NC(=O)c2sc3nc4c(cc3c2N)CCCCC4)s1	-33%	-5%	-6%	3%	-4%	.
O=[N+]([O-])c1ccc(-c2cnc(SCc3ccccc3Cl)[nH]2)cc1	-9%	-7%	-11%	-22%	?	-25%

From PubChem BioAssay
